Source: PubChem BioAssay AID1578 (Sanford-Burnham Center for Chemical Genomics, 2009)
Among all 290,000 compounds or so, about 3,000 (1%) were called active. Shown is part of a subset that was picked to be rich in actives. Unmarked numbers belong to inactive results. Rule as the data show it: active = inhibition mostly above about 36% (no sharp cut-off); inactive = mostly below about 34%.

Assay: inhibition of NOD1-driven NF-kB reporter – cell-based, luminescence, uHTS, primary screen (AID 1578);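 also: HEK-293T reporter cells stimulated with the NOD1 agonist gamma-tri-DAP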
Conditions: NOD1-driven NF-kB luciferase reporter cells, at 4 µM, active compounds read high

Compound	inhibition
CCn1cc([N+](=O)[O-])c(C(=O)Nc2nc(-c3ccc(C)cc3)c(C)s2)n1	2.6%
CCCCc1c(C)c(C#N)c2nc3ccccc3n2c1NCCN(C)C	-4.5%
Cc1ccc(-c2csc(C3=C(O)CN(NC(=O)c4ccc([N+](=O)[O-])cc4)C3=N)n2)cc1	3.2%
Nc1c(-c2ccccc2)c(CSc2nc3ccccc3[nH]2)nn1-c1cccc(Cl)c1	79.7% (active)
CC(Sc1cccc[n+]1[O-])C(=O)Nc1ccc([N+](=O)[O-])cc1Cl (stereo not drawn)	-22.4%
CCn1c(SCC(=O)N/N=C/c2ccccc2OCC(=O)O)nnc1-c1ccccc1	-7.7%
COC(=O)c1ccc2c(=O)n(Cc3ccco3)c(SCC(=O)Nc3cc(C)on3)nc2c1	-44.8%
Cc1ccc2c(c1)sc1ncc(NC(=O)c3ccc(F)cc3)c(=O)n12	-34.8%
COc1ccccc1-c1noc(-c2cc(OC)c(OC)c(OC)c2)n1	-24%
CN(C)C(CNc1ncccn1)c1ccccc1 (stereo not drawn)	-14.6%
O=C(COC(=O)c1ccc[nH]c1=O)NCCc1ccc(Cl)cc1Cl	-4.3%
CCOC(=O)c1nc2nc(C)cc(=O)n2[nH]1	-8.6%
Cc1ccccc1CN1CCC(Oc2ccc(C(=O)NCc3ccccn3)cc2)CC1	17%
Oc1ccc(NC(=S)N=Nc2c(O)[nH]c3ccccc23)cc1	-25.5%
CCOC(=O)N1CCN(C(=O)c2cn(C)c3ccc(S(=O)(=O)N4CCOCC4)cc3c2=O)CC1	-11%
CC(=O)Nc1cccc(NC(=O)c2ccc([N+](=O)[O-])cc2Cl)c1	-5.3%
COc1ccc(-c2noc(CCC(=O)NCCc3ccccc3)n2)cc1OC	-7.8%
O=C(CCNS(=O)(=O)/C=C/c1ccccc1)NCCc1c[nH]c2ccccc12	-0.1%
COc1ccc(Cn2c3nc4ccccc4nc3c3c(=O)n(Cc4ccco4)c(C)nc32)cc1	110% (active)
CCOc1cc2nc(-c3ccc(OC)c(OC)c3)nc(N3CCOCC3)c2cc1OC	-23.5%
CCCCCCN(C(=O)CCl)c1ccccc1	-4.8%
COc1ccc(C(=O)C2CCCN(C(=O)COc3ccc(C(C)=O)cc3)C2)cc1F (stereo not drawn)	-21.9%
Cc1ccc(C)c(OC(=O)c2ccncc2)c1	54.5% (active)
CC1(C)CCSC(/C=C/c2ccccc2)=N1	73.3% (active)

Compound	inhibition
CN(C(=O)COC(=O)/C=C/c1ccc(C(F)(F)F)cc1)C1CCS(=O)(=O)C1 (stereo not drawn)	-16.9%
CCc1nc(NCc2ccc3c(c2)OCO3)c2oc3ccccc3c2n1	23.2%
NC(=O)COc1cccc(/C=N/NC(=O)c2ccc(-n3cccc3)cc2)c1	39.2% (active)
Cc1ccc(C(=O)Nc2sc(C)c(C)c2C(=O)c2ccccc2)cc1	-9.8%
CC1CSc2ccccc2NC1=S (stereo not drawn)	-19.1%
CC(Oc1ccccc1)C(=O)N=Nc1c(O)[nH]c2ccc(Br)cc12 (stereo not drawn)	-9.4%
COc1ccc(NS(=O)(=O)c2ccc(Br)cc2)cn1	-35.5%
COc1ccc(O)c(/C=N/NS(=O)(=O)c2ccc(C)cc2)c1	1.6%
Cc1cc([N+](=O)[O-])ccc1NC(=O)Nc1ccc(F)cc1F	-5%
CCOC(=O)/C(=N/Nc1ccc(OC)cc1)N1CCCc2ccccc21	-9.8%
O=C(CCC(=O)Nc1nnc(C2CCCCC2)s1)NCc1ccc(F)cc1	-10.8%
COc1ccc(C2CC(c3cccs3)=NN2S(C)(=O)=O)cc1OC (stereo not drawn)	-25.1%
COc1ccccc1CN(Cc1nc2ccccc2c(=O)[nH]1)S(=O)(=O)c1ccc(C)cc1	-16.5%
Cc1ccc(CC(=O)Nc2ncc([N+](=O)[O-])s2)cc1	-37.4%
CCOc1cc(C(=O)NN2CCOCC2)cc(OCC)c1OCC	-21.5%
O=C(Nc1cccnc1)c1ccc(COc2ccccc2Br)cc1	-8.4%
CCN1CCCC1CNC(=O)C(=O)NC1CC1 (stereo not drawn)	40.8% (active)
Cc1ccc(OCCSCc2nnc(NC(=O)Nc3cccc(Cl)c3)s2)cc1	13.6%
O=C(/C=C/c1cccc(OCc2ccccc2)c1)c1cccnc1	36.4%
O=[N+]([O-])c1ccc(N=Nc2ncc[nH]2)cc1	74.2% (active)
N#Cc1c(N)nc(Sc2ccc(Cl)cc2)c(C#N)c1-c1ccccc1Cl	83.1% (active)
COc1ccc(-c2nn(-c3ccccc3)cc2C(=O)O)cc1	18.9%
CN(CC1CCN(CCc2cccc(C(F)(F)F)c2)CC1)C(=O)c1ccc(F)cc1	18.5%
Clc1ccc2nc(-c3ccc4c(c3)OCO4)cn2c1	-30.6%

Compound	inhibition
CCc1ccc(N(CC(=O)NC2CCCCC2)S(=O)(=O)c2c(C)noc2C)cc1	-14.8%
CC1CCCN(C(=O)CCNS(=O)(=O)c2ccc3c(c2)oc(=O)n3C)C1 (stereo not drawn)	-23.9%
COC(=O)c1ccccc1NC(=O)NCc1ccccn1	-25.3%
COc1ccc(CCNC(=O)C/C(C)=N/NC(=O)c2ccc(N)cc2)cc1OC	-10.1%
CC(C)OC(=O)c1ccc(COC(=O)c2cccc(-c3nnc(-c4ccccc4)o3)c2)cc1	-13%
CC1(C)C(C=C(Cl)Cl)C1C(=O)N/N=C/c1ccccc1F (stereo not drawn)	80.1% (active)
O=C(NC1CCN(S(=O)(=O)c2cccc(F)c2)CC1)c1ccc(F)cc1	-9.7%
c1ccc(-n2ncc3c(N4CCCCC4)ncnc32)cc1	61.4% (active)
COc1ccccc1/C=C/c1ccc2cccc(O)c2n1	-8.4%
Fc1ccc(C2=NN(c3ccccc3)C(c3ccco3)C2)cc1 (stereo not drawn)	4%
COc1ccc(CC(=O)Oc2ccc(F)cc2)cc1	-9.7%
CN(CCC#N)C(=O)COC(=O)c1ccccc1C(=O)c1ccc(Cl)c([N+](=O)[O-])c1	55.1% (active)
CCNC(=S)N(Cc1cc2cc(C)c(C)cc2[nH]c1=O)C1CCCC1	-35%
N#CC1=C(N2CCCCC2)c2cc3c(n2C1=O)CCCC3	7.7%
CCN1/C(=C2\SC(=S)N(Cc3ccccc3)C2=O)Sc2ccccc21	4.6%
COCCNC(=O)/C(C#N)=C/C=C/c1ccccc1[N+](=O)[O-]	76.2% (active)
CCOc1ccc(CCNC(=O)COC(=O)C2CCN(S(=O)(=O)c3ccc(C)c(C)c3)CC2)cc1OCC	-4.1%
O=c1/c(=C/c2ccccn2)sc2nc3ccccc3n12	-98.1%
CC(=O)Nc1ccc(C(=O)c2ccccc2)cc1	-1%
O=C(/C=C/c1ccccc1)NC(=S)Nc1ccc(N2CCOCC2)cc1	-25.8%
COc1ccc(N(C)C(=O)c2cnc(N3CCN(c4ncccn4)CC3)c3ccccc23)cc1	-20%
CCCC(C)NC(=O)/C=C/c1cccc([N+](=O)[O-])c1 (stereo not drawn)	-26.2%
Cc1cccc(C)c1NC(=O)CCCN1C(=O)C(c2ccccc2)Oc2cccnc21 (stereo not drawn)	-12.2%
CN1C2CCC1/C(=C\c1ccccc1)C(=O)/C2=C\c1ccccc1	36.3%

Compound	inhibition
COCC1CCN(C(=O)c2cc(COc3ccc(OC)c4ccccc34)on2)C1 (stereo not drawn)	-73.2%
Cc1ccccc1NC(=O)c1c(-c2ccccc2)noc1C	-7.9%
Nc1c2c(nc3ccccc13)CCCC2	-26.6%
O=Nc1c(O)n(Cc2ccccc2)c2ccccc12	9.5%
Cc1cc(C)c(C#N)c(SCC(=O)c2ccccc2)n1	-26.8%
COC(=O)/C(N=Nc1cccc(C(F)(F)F)c1)=C(\C)O	1.3%
Cc1ccc2nc(-c3ccccn3)cc(C(=O)NCCc3ccc(F)cc3)c2c1	-8.3%
CN1C2=CC=CC=CC2=[N+](C)C12C=CC(=[N+]([O-])[O-])C=C2[N+](=O)[O-] (stereo not drawn)	-35.5%
Nc1ccc(Oc2ccc(Br)cc2)cc1	-35.5%
C=CCn1c(CSc2ccccc2[N+](=O)[O-])n[nH]c1=S	-1.6%
CCOC(=O)c1ccc(Oc2cn[nH]c2-c2ccc(O)cc2O)cc1	5.5%
O=C(CSc1ncccc1C(=O)O)NC12CC3CC(CC(C3)C1)C2	-37.8%
O=C1/C(=C/c2cccnc2)CC/C1=C\c1cccnc1	5.4%
CC(C)c1ccccc1NC(=O)COC(=O)c1cccnc1	-18.3%
N#C/C(=C\c1ccc2c(c1)OCCO2)C(=O)Nc1ccc(C(=O)O)cc1	1.3%
Cc1nc(-c2ccc(C(=O)Nc3cccc(Br)c3)cc2)cs1	47.3% (active)
CCOc1ccc(C(=O)/C=C/c2ccc(OC)c(OC)c2)cc1	51.4%
CCC(O)C1CCN(C(=O)c2cc(COc3ccc4ncccc4c3)on2)CC1 (stereo not drawn)	52.9%
CC1CCc2nc(NC(=O)c3ccco3)sc2C1 (stereo not drawn)	42.5% (active)
CC(=O)NCc1cc(-c2ccc(Cl)cc2)no1	-35.1%
Cc1ccsc1/C=C/c1n[nH]c(=O)c(C#N)c1C	9.3%
